Assay results from the supplement of paper PMC7411054.
Where a name gives a salt, the structure may show the parent alone.

Assays:
Conditions in all cases: treatment time: 24 h
A549-ACTB-RAB5A [1] = assay: lowest phenotypically active concentration; higher = less potent
Summary of the method: (§1)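 Phenotypic activity depended on meeting both a deviation and a reproducibility criterion. The fifteen gene-edited A549, HepG2 and WPMY1 reporter lines were treated at 0.3, 1, 3 or 9 µM for 24 h, four wells each, then imaged live with features normalised to solvent control wells. Deviation required ≥3 of 4 wells past the 95th percentile of control Euclidean distances, and reproducibility a median replicate Pearson correlation above the 95th percentile of non-replicates.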

A549-CANX-COX4 [2] = assay: as above
Summary of the method: as §1

A549-GM130-SQSTM1 [3] = assay: as above
Summary of the method: as §1

A549-TP53BP1-CLTA [4] = assay: as above
Summary of the method: as §1

A549-TUBA1B-RELA [5] = assay: as above
Summary of the method: as §1

A549-ACTB-RAB5A [6] = assay: phenotypically active (imaging signature differs from DMSO and reproducible) at any of 0.3-9 uM (binary (1 = active, 0 = inactive)); higher = active
Summary of the method: as §1

A549-CANX-COX4 [7] = assay: as above
Summary of the method: as §1

A549-GM130-SQSTM1 [8] = assay: as above
Summary of the method: as §1

A549-TP53BP1-CLTA [9] = assay: as above
Summary of the method: as §1

A549-TUBA1B-RELA [10] = assay: as above
Summary of the method: as §1

HepG2-ACTB-RAB5A = assay: as above
Summary of the method: as §1

HepG2-CANX-COX4 = assay: as above
Summary of the method: as §1

HepG2-GM130-SQSTM1 = assay: as above
Summary of the method: as §1

HepG2-TP53BP1-CLTA = assay: as above
Summary of the method: as §1

HepG2-TUBA1B-RELA = assay: as above
Summary of the method: as §1

WPMY1-ACTB-RAB5A = assay: as above
Summary of the method: as §1

WPMY1-CANX-COX4 = assay: as above
Summary of the method: as §1

WPMY1-GM130-SQSTM1 = assay: as above
Summary of the method: as §1

WPMY1-TP53BP1-CLTA = assay: as above
Summary of the method: as §1

WPMY1-TUBA1B-RELA = assay: as above
Summary of the method: as §1

SMILES	lowest phenotypically active concentration (A549-ACTB-RAB5A [1]) [µM]	lowest phenotypically active concentration (A549-CANX-COX4 [2]) [µM]	lowest phenotypically active concentration (A549-GM130-SQSTM1 [3]) [µM]	lowest phenotypically active concentration (A549-TP53BP1-CLTA [4]) [µM]	lowest phenotypically active concentration (A549-TUBA1B-RELA [5]) [µM]	phenotypically active (A549-ACTB-RAB5A [6])	phenotypically active (A549-CANX-COX4 [7])	phenotypically active (A549-GM130-SQSTM1 [8])	phenotypically active (A549-TP53BP1-CLTA [9])	phenotypically active (A549-TUBA1B-RELA [10])	phenotypically active (HepG2-ACTB-RAB5A)	phenotypically active (HepG2-CANX-COX4)	phenotypically active (HepG2-GM130-SQSTM1)	phenotypically active (HepG2-TP53BP1-CLTA)	phenotypically active (HepG2-TUBA1B-RELA)	phenotypically active (WPMY1-ACTB-RAB5A)	phenotypically active (WPMY1-CANX-COX4)	phenotypically active (WPMY1-GM130-SQSTM1)	phenotypically active (WPMY1-TP53BP1-CLTA)	phenotypically active (WPMY1-TUBA1B-RELA)
COc1c(C)cnc(Cn2cc(C#CCC(C)(C)O)c3c(Cl)nc(N)nc32)c1C	≤ 0.3	≤ 0.3	≤ 0.3	≤ 0.3	≤ 0.3	1 (active)	1 (active)	1 (active)	1 (active)	1 (active)	1 (active)	1 (active)	1 (active)	1 (active)	1 (active)	1 (active)	1 (active)	1 (active)	1 (active)	1 (active)
O=C(c1cccc(Cl)c1F)N1CCN(Cc2cccc(Nc3nccs3)n2)CC1	≤ 0.3	1	1	1	1	1 (active)	1 (active)	1 (active)	1 (active)	1 (active)	1 (active)	1 (active)	1 (active)	1 (active)	1 (active)	1 (active)	1 (active)	1 (active)	1 (active)	1 (active)
CCC1(O)CC2CN(CCc3c([nH]c4ccccc34)C(C(=O)OC)(c3cc4c(cc3OC)N(C)C3C(O)(C(=O)OC)C(OC(C)=O)C5(CC)C=CCN6CCC43C65)C2)C1 (stereo not given) [Vinblastine sulfate]	≤ 0.3	≤ 0.3	≤ 0.3	≤ 0.3	≤ 0.3	1 (active)	1 (active)	1 (active)	1 (active)	1 (active)	1 (active)	1 (active)	1 (active)	1 (active)	1 (active)	1 (active)	1 (active)	1 (active)	1 (active)	1 (active)
O=C(Cc1ccc(-c2ccc(OCCN3CCOCC3)cc2)cn1)NCc1ccccc1	≤ 0.3	≤ 0.3	≤ 0.3	≤ 0.3	≤ 0.3	1 (active)	1 (active)	1 (active)	1 (active)	1 (active)	1 (active)	1 (active)	1 (active)	1 (active)	1 (active)	1 (active)	1 (active)	1 (active)	1 (active)	1 (active)
COc1cc([C@@H]2c3cc4c(cc3[C@@H](O[C@@H]3O[C@@H]5CO[C@@H](c6cccs6)O[C@H]5[C@H](O)[C@H]3O)[C@H]3COC(=O)[C@H]23)OCO4)cc(OC)c1O [teniposide]	≤ 0.3	≤ 0.3	≤ 0.3	≤ 0.3	≤ 0.3	1 (active)	1 (active)	1 (active)	1 (active)	1 (active)	1 (active)	1 (active)	1 (active)	1 (active)	1 (active)	1 (active)	1 (active)	1 (active)	1 (active)	1 (active)
O=C(NCc1cccc(O)c1)Nc1nc(-c2ccncc2)cs1 [RKI 1447 dihydrochloride]	≤ 0.3	≤ 0.3	≤ 0.3	≤ 0.3	≤ 0.3	1 (active)	1 (active)	1 (active)	1 (active)	1 (active)	1 (active)	1 (active)	1 (active)	1 (active)	1 (active)	1 (active)	1 (active)	1 (active)	1 (active)	1 (active)
Cn1cc(-c2[nH]c3cc(NC(=O)[C@H](N)C4CCCCC4)cc4c3c2C=NNC4=O)cn1	9	9	9	3	9	1 (active)	1 (active)	1 (active)	1 (active)	1 (active)	1 (active)	1 (active)	1 (active)	1 (active)	1 (active)	1 (active)	1 (active)	1 (active)	1 (active)	1 (active)
Cc1ccc(/C(=C/CN2CCCC2)c2cccc(/C=C/C(=O)O)n2)cc1 [acrivastine]	1	9	3	9	1	1 (active)	1 (active)	1 (active)	1 (active)	1 (active)	1 (active)	1 (active)	1 (active)	1 (active)	1 (active)	1 (active)	1 (active)	1 (active)	1 (active)	1 (active)
CC(=O)O[C@@]12CO[C@@H]1C[C@H](O)[C@@]1(C)C(=O)[C@H](O)C3=C(C)[C@@H](OC(=O)[C@H](O)[C@@H](NC(=O)OC(C)(C)C)c4ccccc4)C[C@](O)([C@@H](OC(=O)c4ccccc4)[C@H]21)C3(C)C [Docetaxel]	≤ 0.3	≤ 0.3	≤ 0.3	≤ 0.3	≤ 0.3	1 (active)	1 (active)	1 (active)	1 (active)	1 (active)	1 (active)	1 (active)	1 (active)	1 (active)	1 (active)	1 (active)	1 (active)	1 (active)	1 (active)	1 (active)
CC(=O)c1c(C)c2cnc(Nc3ccc(N4CCNCC4)cn3)nc2n(C2CCCC2)c1=O	≤ 0.3	≤ 0.3	≤ 0.3	≤ 0.3	≤ 0.3	1 (active)	1 (active)	1 (active)	1 (active)	1 (active)	1 (active)	1 (active)	1 (active)	1 (active)	1 (active)	1 (active)	1 (active)	1 (active)	1 (active)	1 (active)
COc1cc2c(cc1-c1c(C)noc1C)ncc1[nH]c(=O)n([C@H](C)c3ccccn3)c12 [I-BET 151 dihydrochloride]	1	3	1	3	1	1 (active)	1 (active)	1 (active)	1 (active)	1 (active)	1 (active)	1 (active)	1 (active)	1 (active)	1 (active)	1 (active)	1 (active)	1 (active)	1 (active)	1 (active)
